IL1B secr inh – blocks inflammasome-driven IL-1 beta release; THP-1 LPS/ATP IL-1B secretion, AlphaLISA, 16 h; stronger effect = lower value; activity change, % at 57.5 µM; 4.7% of 360,000 active; in the data active = activity change below about -50%; inconclusive = mostly about -30% to -49%
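THP-1 cells pretreated 1 hr with compounds (up to 57.5 uM final), then stimulated with LPS (250 ng/mL final) plus ATP (1.25 mM final); secreted IL-1B measured by AlphaLISA after 16 hr, decreased signal indicating inhibition.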
CtBP-E1A inh – CtBP/E1A binding inhibition; AlphaScreen GST-E1A/His-CtBP binding, 1536-well; stronger effect = lower value; activity change, % (test concentration not listed); 0.49% of 340,000 active; AID 651724; in the data active = activity change below about -65%; inconclusive = mostly about -30% to -63%
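Steps: dispense buffer (Tris pH 8.0, NaCl 300 mM, TCEP 1 mM, BSA, Tween 20); add 5X protein mix (GST-E1A, His-CtBP, 125 nM each); pin 23 nL compound; 2 h at 37 °C, dark; add 5X beads (50 ug/mL); 1 h; read.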
TDP1 cell CPT – DT40-hTDP1 cell growth loss with CPT | chicken DT40 Tdp1-/-;hTDP1 cells + 20 nM CPT, ATP luminescence, 48 h | Potency, µM (top dose mostly 46.2 µM), usual class: inhibitors | 12% of 420,000 active | AID 686979; note: nearly all actives have a fitted effect of over 55% in size
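Chicken DT40 Tdp1-/- cells complemented with human TDP1, 400 cells/well, exposed to compounds plus 20 nM camptothecin for at least 48 h at 37 C; viability read as ATP content by CellTiter-Glo luminescence.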
TDP1 cell noCPT – qHTS for Inhibitors of human tyrosyl-DNA phosphodiesterase 1 (TDP1): qHTS in cells in absence of CPT. DT40 Tdp1-/- hTDP1 cells, no CPT, ATP luminescence, 48 h. Potency, µM (top dose mostly 46.2 µM), usual class: inhibitors. 15% of 420,000 active. AID 686978, 2013; note: nearly all actives have a fitted effect of over 55% in size
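Compound effects on proliferation are scored in DT40 Tdp1-/-;hTDP1 cells in the absence of CPT. ATP levels (CellTiter-Glo luminescence) are recorded after a ≥48 hr, 37 °C incubation.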
Six1-Eya2 blk – inhibitors of human Six1/Eya2 interaction; Q15475+O00167; AlphaScreen GST-Six1/His-Eya2 binding, biochemical; stronger effect = lower value; activity change, % (test concentration not listed); 0.56% of 360,000 active; AID 651725; in the data active = activity change below about -65%; inconclusive = mostly about -30% to -63%
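Six1/Eya2 binding was read as AlphaScreen signal after compounds were pinned into GST-Six1 plus His-tagged Eya2 (5X stock 250/500 nM) in pH 8.0 Tris/NaCl/TCEP buffer, beads added, then incubated 1 h, 37 C, dark.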
TDP1 block – inhibitors of human tyrosyl-DNA phosphodiesterase TDP1. 0.28% of 350,000 active. Potency, µM (top dose mostly 130 µM), hits mostly inhibitors. recombinant TDP1, AlphaScreen DNA substrate cleavage; note: nearly all actives have a fitted effect of over 40% in size
Target sequence (Q9NUW8 whole entry, looked up): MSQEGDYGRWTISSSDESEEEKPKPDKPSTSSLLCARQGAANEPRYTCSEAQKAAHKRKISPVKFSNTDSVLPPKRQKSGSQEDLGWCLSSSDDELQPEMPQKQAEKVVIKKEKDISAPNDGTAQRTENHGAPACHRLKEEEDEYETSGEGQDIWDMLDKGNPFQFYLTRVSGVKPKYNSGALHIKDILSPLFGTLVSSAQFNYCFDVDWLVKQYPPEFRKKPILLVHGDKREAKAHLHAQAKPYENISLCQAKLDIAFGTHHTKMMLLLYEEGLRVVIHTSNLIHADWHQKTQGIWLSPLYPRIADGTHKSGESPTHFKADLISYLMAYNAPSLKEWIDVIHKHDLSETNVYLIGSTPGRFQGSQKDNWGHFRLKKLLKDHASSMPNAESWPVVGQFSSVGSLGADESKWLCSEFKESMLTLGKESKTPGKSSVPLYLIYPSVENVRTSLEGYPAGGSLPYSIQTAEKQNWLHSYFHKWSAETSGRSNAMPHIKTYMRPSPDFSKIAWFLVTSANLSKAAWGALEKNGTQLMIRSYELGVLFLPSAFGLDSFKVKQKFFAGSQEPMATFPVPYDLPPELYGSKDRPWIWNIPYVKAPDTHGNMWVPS
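Compounds were preincubated with Tdp1 (1 nM final) for 15 min at room temperature before substrate (15 nM final) started a 5 min reaction; beads (10 ug/ml final) were then added for 10 min before AlphaScreen detection.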
Each line names hits and unclear results; the compound was inactive in the other large screens. Compounds with a hit are over-represented: about 18% of the library has one in this group of screens. Unless noted, calls come from the whole dose curve; as a rule, active = well fitted curve in the direction sought with a large enough effect; inconclusive = small, poorly fitted or top-dose-only effect, or another doubt; inactive = no such curve, though single readings can be large; an effect the other way counts as inactive or inconclusive.

COc1ccc(NC(=O)c2cc(C3CCCCN3C(=O)C3CC3)on2)c(C)c1 (configuration not stated)	TDP1 cell CPT inconclusive (no result: TDP1 block)
Cc1ccsc1C(=O)OCC(=O)NCc1ccc(Cl)cc1	none
Cc1c(O)ccc(C(=O)CN2CCN(c3ccccc3F)CC2)c1O	TDP1 cell CPT inconclusive, TDP1 cell noCPT 23µM (no result: CtBP-E1A inh)
COc1ccc(C(=O)OCC(=O)N2CCc3ccccc3C2)cc1OC	TDP1 cell CPT inconclusive
O=C(COC(=O)c1c(F)cccc1Cl)NCC1CCCCC1	TDP1 cell CPT inconclusive
CCCCCC(=O)Nc1nc(C)c(-c2csc(Nc3ccc(Cl)cc3)n2)s1	TDP1 cell CPT inconclusive, TDP1 cell noCPT 13µM (no result: CtBP-E1A inh)
Cc1ccc(S(=O)(=O)NC2c3cccc4cccc(c34)C2Sc2n[nH]c(N)n2)cc1 (configuration not stated)	TDP1 cell CPT 21µM, TDP1 cell noCPT 16µM
COc1ccc(C(=O)Nc2nc(-c3nnn(-c4ccc(C(C)C)cc4)c3C)ns2)cc1	TDP1 cell CPT 13µM, TDP1 cell noCPT 16.4µM (no result: IL1B secr inh, CtBP-E1A inh, Six1-Eya2 blk)
CN(C)Cc1cc(O)c(CN(C)C)cc1O	TDP1 cell CPT 2.6µM, TDP1 cell noCPT 3.7µM, Six1-Eya2 blk inconclusive, TDP1 block inconclusive (no result: CtBP-E1A inh)
Cc1cccc(OCC(=O)NNC(=O)Cn2c(=O)cnc3ccccc32)c1	TDP1 cell noCPT inconclusive (no result: TDP1 block)
CCOc1cccc(/C=N/N=C/c2cccc(OCC)c2O)c1O	none (no result: TDP1 block)
O=C(COc1ccccc1)Nc1cccc(-c2nc3ccccc3[nH]2)c1	IL1B secr inh -101, TDP1 cell CPT inconclusive, TDP1 cell noCPT 23µM
Cc1cc(C)c(S(N)(=O)=O)c(C)c1N(C)S(=O)(=O)c1ccc(Cl)cc1	TDP1 cell CPT inconclusive, TDP1 cell noCPT inconclusive
CCOC(=O)C(NC(=O)c1cccc(Cl)c1)(Nc1sc2c(c1C(N)=O)CCC2)C(F)(F)F (configuration not stated)	TDP1 cell CPT inconclusive, TDP1 cell noCPT inconclusive
C(=C\c1ccccc1)/CN1CCN(C(c2cccs2)c2nnnn2-c2ccc3c(c2)OCCO3)CC1 (configuration not stated)	CtBP-E1A inh inconclusive, TDP1 cell CPT inconclusive, TDP1 cell noCPT 23.1µM (no result: TDP1 block)
CCc1ccc(NC(=O)Cn2nnc(C(=O)Nc3ccc(F)cc3)c2N)cc1	none (no result: IL1B secr inh, CtBP-E1A inh, Six1-Eya2 blk)
O=C(Nc1ccccc1)N(Cc1cccs1)C1CCCC1	TDP1 cell CPT inconclusive, TDP1 cell noCPT inconclusive
CCOc1ccc(CN2CCN(Cc3cc4ccccc4[nH]3)CC2CCO)cc1 (configuration not stated)	TDP1 cell CPT inconclusive, TDP1 cell noCPT inconclusive
Cc1cc(C)c(NC(=O)Nc2ccccc2)c(Cl)c1	TDP1 cell CPT 16µM, TDP1 cell noCPT inconclusive
COc1cc2c(cc1OC)C(c1ccccc1C(F)(F)F)CC(=O)N2 (configuration not stated)	IL1B secr inh -53, TDP1 cell noCPT inconclusive (no result: TDP1 block)
CCCCCCN=C1CC(C)(C)CC(=O)/C1=C(/O)CCC	IL1B secr inh inconclusive, TDP1 cell CPT inconclusive, TDP1 cell noCPT 16.4µM
Cc1ccc(CNC(=O)CSc2ncc3c(n2)-c2cc(Cl)ccc2N(C)S3(=O)=O)cc1	TDP1 cell CPT inconclusive, TDP1 cell noCPT inconclusive (no result: IL1B secr inh, CtBP-E1A inh, Six1-Eya2 blk)
Cc1ccc(-c2ccc(CN3C(CC(C)C)C(=O)N(Cc4cn(CCC5OCCO5)nn4)CCS3(=O)=O)cc2)cc1 (configuration not stated)	TDP1 cell CPT 15µM, TDP1 cell noCPT 13µM (no result: TDP1 block)
COc1ccc([C@H]2CC(=O)C=C(C#CC(C)(C)C)C2)cc1	TDP1 cell CPT inconclusive, TDP1 cell noCPT inconclusive
CC1CCN(S(=O)(=O)c2ccc3c(c2)CC(C)N3C(=O)C2CCC2)CC1 (configuration not stated)	TDP1 cell CPT 21µM, TDP1 cell noCPT 16µM (no result: CtBP-E1A inh)
O=c1cc(O)c2sc(Nc3cccc(C(F)(F)F)c3)nc2[nH]1	TDP1 cell CPT 12µM, TDP1 cell noCPT 7.3µM
CN1/C(=C/c2cc[n+](C)c3ccccc23)C=Cc2ccccc21	IL1B secr inh -97, TDP1 cell CPT 0.46µM, TDP1 cell noCPT 0.18µM, Six1-Eya2 blk inconclusive
COc1ccc(C(CC(=O)O)NC(=O)c2cc3ccccc3oc2=O)cc1OC (configuration not stated)	none (no result: IL1B secr inh, CtBP-E1A inh, TDP1 cell CPT, TDP1 cell noCPT, Six1-Eya2 blk)
CCC(=O)Nc1cc(-c2nc3ncccc3o2)ccc1Cl	none (no result: TDP1 block)
COc1cccc(C(=O)CC(=O)C(=O)Nc2cc(OC)ccc2OC)c1	TDP1 cell CPT 18µM, TDP1 cell noCPT 23µM (no result: TDP1 block)
Cc1ccc(Cl)cc1NC(=O)CCNC(=O)N1CC(=O)Nc2ccccc21	none
